Assay results as given in PubChem BioAssay (NCATS).
Records with an inconclusive call do not appear. Activity calls are given as the source filed them. Unless noted, calls come from the whole dose curve; as a rule, active = well fitted curve in the direction sought with a large enough effect; inconclusive = small, poorly fitted or top-dose-only effect, or another doubt; inactive = no such curve, though single readings can be large; an effect the other way counts as inactive or inconclusive.

Legend:
[1] = target: Glucocorticoid receptor (Homo sapiens) (UniProt P04150); test: GR-GFP Redistribution (AID 450;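 active = compounds whose dose series gives a full or clear partial fitted curve of increased nuclear translocation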; note: potency is the fitted concentration of half-maximal effect); conditions: U2OS GR-GFP nuclear translocation, laser cytometry, 2 h
[2] = target: Glucocorticoid receptor (Homo sapiens) (UniProt P04150); test: GR-EFC Redistribution (AID 451; calls by dose curve; note: potency is the fitted concentration of half-maximal effect); conditions: CHO-K1 GR-EFC translocation, beta-gal luminescence, 2 h
In short: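 CHO-K1 cells expressing nuclear EA and GR-ED fragments of b-gal; compounds titrated up to 46 uM final, 2 h at 37 C. GR nuclear translocation read as complemented b-gal luminescence after 1 h RT detection.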

[3] = target: 3',5'-cyclic-AMP phosphodiesterase 4B (Homo sapiens) (UniProt Q07343); test: qHTS Assay for Inhibitors of PDE-IV (AID 607; active = well fitted activation curve with a large enough effect in the main read-out, with a control signal flat, not every such curve was filed as active; note: % of control where 0% means no effect); conditions: HEK293 ACTOne CNG channel cells, membrane potential fluorescence; series mostly up to 22.9 µM
In short: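 Live HEK293 cells with a modified cyclic nucleotide-gated (CNG) channel report intracellular cAMP via membrane-potential dye fluorescence (ex 535/em 590 nm). Endogenous PDE-IV was targeted. Compounds were tested at up to 22.9 uM final; RO 20-1724 100 uM served as control.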

[4] = target: Cytochrome P450 2C9 (Homo sapiens) (UniProt P11712); test: qHTS Assay for Inhibitors and Substrates of Cytochrome P450 2C9 (AID 883); conditions: recombinant CYP2C9, luciferin-H luminescence, 60 min; series mostly up to 57.1 µM; note: potency is the fitted concentration of half-maximal effect; nearly all actives have a fitted effect of over 60% in size
In short: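 10nM CYP2C9 + 100uM Luciferin-H (=KM), 25mM KPO4; cpd 10 min 37C; NADPH regen, 60 min 37C; stop/detect with P450 Glo-Buffer 20 min; luminescence. Norm. to 57uM sulphaphenazole as full inhibition.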

[5] = target: Cytochrome P450 3A4 (Homo sapiens) (UniProt P08684); test: qHTS Assay for Activators of Cytochrome P450 3A4 (AID 885); conditions: recombinant CYP3A4, Luciferin-PPXE luminescence, 60 min; series mostly up to 57.1 µM; note: potency is the fitted concentration of half-maximal effect; nearly all actives have a fitted effect of over 65% in size
In short: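 Quantitative HTS format: compounds preincubated with 20nM human CYP3A4 and Luciferin-PPXE substrate at KM, reaction started by NADPH regeneration, stopped after 60 min, luciferase luminescence read 20 min later.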

[6] = qHTS Assay for Lipid Storage Modulators (AID 1519; calls by dose curve; for activity change, negative = inhibition: % is set by controls: 0 for no effect and ±100 for the full control effect); conditions: Drosophila S3 cells, BODIPY lipid droplet/cell ratio, laser cytometry, cells loaded with oleic acid
In short: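 Cells seeded at 5,000 per well were treated with compounds over a concentration series and loaded with oleic acid (400 uM, as added). Lipid droplet fluorescence (488 nm excitation, 500-530 nm channel) was read by laser-scanning cytometry and normalized to 20 uM Triacsin C.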

[7] = target: Ubiquitin carboxyl-terminal hydrolase 1 (Homo sapiens) (UniProt O94782); test: Inhibitors of USP1/UAF1: Pilot qHTS (AID 504865); conditions: purified USP1/UAF1, Ub-rhodamine cleavage fluorescence; series mostly up to 114 µM;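 note: rhodamine fluorescence freed from ubiquitin-rhodamine substrate followed over time; top concentration of the series differs between compounds; % is set by controls: 0 for no effect and ±100 for the full control effect; nearly all actives have a fitted effect of over 35% in size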
In short: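 Enzyme-free wells gave the negative control, while test wells held 1nM USP1/UAF1 preincubated with compound for 15 min at room temperature. Ub-Rho at 150nM final started the reaction, and fluorescence at 480/540 nm was recorded kinetically.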

[8] = target: DNA dC->dU-editing enzyme APOBEC-3G (Homo sapiens) (UniProt Q9HC16); test: qHTS for inhibitors of Vif-A3G interactions: Validation (AID 588379); conditions: Vif-A3G protein interaction assay; series mostly up to 46.1 µM; note: 0% is about no effect
In short: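 HeLa cells stably expressing Vif and A3G-eYFP, 700 cells/well, incubated overnight at 37 deg C, then exposed to compound overnight at 37 deg C. Inhibition of Vif-mediated degradation read as increased yellow fluorescence (Ex 488/Em 500-530) by laser-scanning cytometry.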

[9] = tested on: Zika virus NS2B-NS3 protease; test: Primary screen GU AMC qHTS for Zika virus inhibitors (AID 1347154); conditions: Zika NS2B-NS3 unlinked protease, AMC fluorogenic substrate; series mostly up to 54.1 µM;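 note: 0% = no-inhibitor control and -100% = no-enzyme control; nearly all actives have a fitted effect of over 70% in size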
In short: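 Unlinked Zika NS2B hydrophilic domain–NS3 protease complex at 25 nM in 10 mM Tris-HCl pH 8.0, 0.01% Tween 20, with an AMC peptide substrate. Fluorescence change (340/450 nm) over 15 min at room temperature, normalized to controls, fitted to 4-parameter Hill.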

[10] = target: DNA repair nuclease/redox regulator APEX1 (Homo sapiens) (UniProt P27695); test: qHTS Validation Assay for Inhibitors of the Human Apurinic/apyrimidinic Endonuclease 1 (APE1) (AID 1705;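 note: TAMRA fluorescence gain over two minutes as APE1 cuts a quenched THF abasic duplex; % is set by controls: 0 for no effect and ±100 for the full control effect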); conditions: purified APE1 endonuclease activity, fluorescence, titration; series mostly up to 57.1 µM
In short: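 Substrate: 50 nM final fluorophore/quencher THF-abasic duplex. Enzyme preincubated with compounds 15 min, RT. Progress derived from fluorescence difference, third minus first kinetic read.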

[11] = Counterscreen for APE1 Inhibitors: Fluorescent Dye Displacement Validation Assay (AID 1707); conditions: fluorescent dye displacement from DNA; series mostly up to 57.1 µM;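 note: plate controls were ThO with dsDNA and no compound for no effect and ThO without dsDNA for full effect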
In short: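 ThO 250 nM + dsDNA 50 nM (THF abasic site, 5'-TAMRA), Tris-HCl pH7.5/50mM NaCl/2 mM MgCl2/0.01% Tween-20; compounds pin-transferred; ex 480/em 540 nm endpoint. Neutral = no compound; no-DNA ThO wells = negative control.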

[12] = target: Endonuclease 4 (Escherichia coli (strain K12)) (UniProt P0A6C1); test: Counterscreen for APE1 Inhibitors: qHTS Validation Assay for Inhibitors of Endonuclease IV (AID 1708); note: % is set by controls: 0 for no effect and ±100 for the full control effect; conditions: E. coli endonuclease IV, DNA cleavage fluorescence; series mostly up to 57.1 µM
In short: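 E. coli EndoIV at 2 nM final, preincubated 15 min at room temperature with compound, then 50 nM TAMRA/BHQ-2 THF abasic-site duplex added. Buffer: 50 mM Tris-HCl pH 7.5, 50 mM NaCl, 2 mM MgCl2, 1 mM DTT, 0.01% Tween-20. Kinetic fluorescence increase, third minus first read.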

[13] = qHTS for differential inhibitors of proliferation of Plasmodium falciparum line Dd2 (AID 1882); conditions: Potency: Plasmodium falciparum Dd2 proliferation inhibition; series mostly up to 28.7 µM;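 note: plate controls were DMSO vehicle for no effect and 0.29 µM artemisinin for full effect; nearly all actives have a fitted effect of over 65% in size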
In short: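 Dd2-infected erythrocytes (0.3% parasitemia, 2.5% hematocrit final) incubated with compound 72 h at 37 C, 5% CO2; lysed with saponin/Triton buffer containing SYBR Green I, incubated overnight in the dark, then read by fluorescence (485/535 nm). Normalized to 0.29 uM artemisinin and DMSO.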

[14] = qHTS for differential inhibitors of proliferation of Plasmodium falciparum line W2 (AID 1883); conditions: Potency: Plasmodium falciparum W2 proliferation inhibition; series mostly up to 28.7 µM;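 note: potency is the fitted concentration of half-maximal effect; parasites grown with compound for 72 h before lysis and staining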
[15] = target: Ferritin light chain (Equus caballus) (UniProt P02791); test: qHTS Validation Assay for Identification of Novel General Anesthetics (AID 2323); conditions: horse apoferritin, anesthetic-site fluorescent probe displacement; series mostly up to 76.9 µM; note: % is set by controls: 0 for no effect and ±100 for the full control effect
In short: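 Normalized fluorescence response, scaled between free 1-AMA and 1-AMA/apoferritin complex, fitted to a four-parameter Hill equation for concentration-effect values. Binding mix: 10 uM horse-spleen apoferritin, 50% saturated 1-AMA in PBS; read 380/535 nm after 10 min.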

[16] = target: ATP-dependent DNA helicase Q1 (Homo sapiens) (UniProt P46063); test: qHTS Validation Assay for Inhibitors of RecQ-Like Dna Helicase 1 (RECQ1) (AID 2353); conditions: recombinant RECQ1 helicase DNA unwinding assay; series mostly up to 25.6 µM;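 note: plate controls were DMSO vehicle for no effect and enzyme-free control for full effect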
In short: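 50 nM RECQ1T1 preincubated 15 min with compound in Tris pH 8.0 buffer with MgCl2, DTT, Tween-20 and 2.5 ug/ml poly(dI-dC); started with 200 nM TAMRA/BHQ-2 forked duplex and 2 mM ATP. Unwinding read as fluorescence (525/598 nm), two reads 2 h apart.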

[17] = target: RecQ-like DNA helicase BLM (Homo sapiens) (UniProt P54132); test: qHTS Validation Assay for Inhibitors of Bloom's syndrome helicase (BLM) (AID 2364); conditions: BLM helicase DNA unwinding, fluorescence, in vitro; series mostly up to 57.1 µM;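 note: plate controls were DMSO vehicle for no effect and enzyme-free control for full effect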
In short: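 50 nM BLM preincubated 15 min at room temperature with compound in pH 8.0 Tris buffer containing 2.5 ug/ml poly(dI-dC); started with 200 nM TAMRA/BHQ-2 forked duplex and 2 mM ATP (final). Unwinding read as TAMRA fluorescence increase, two reads 2 h apart.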

[18] = Validation screen for inhibitors of Lassa infection (AID 463096; calls by dose curve; note: potency is the fitted concentration of half-maximal effect); conditions: Lassa virus infection, cell-based; series mostly up to 46.1 µM
[19] = target: Transient receptor potential cation channel subfamily V member 1 (Homo sapiens) (UniProt Q8NER1); test: HTS Assay for Compounds that Act as Enhancers of the Vanilloid Receptor 1 (AID 488979); conditions: TRPV1-expressing cells, enhancer of channel activity; series mostly up to 41.7 µM; note: 0% is about no effect
In short: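 TRPV1 cells loaded with Fluo-8 calcium dye; compound added and Ca2+ signal (ex 480/em 520 nm) followed 3 min, then capsaicin at EC20 added and read 2 more min to detect enhancement.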

[20] = target: Thyrotropin-releasing hormone receptor (Homo sapiens) (UniProt P34981); test: qHTS for Small Molecule Agonists and Allosteric Enhancers of Human TRH Receptor: Validation Screen for Agonists (AID 493127;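 active = calcium activation more than 3 SD above the typical response in the agonist read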;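 note: intracellular calcium rise by fluo-8 fluorescence before TRH EC20 addition; 0% is about no effect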); conditions: TRH receptor agonist cell assay; at 2 µM; stronger effect = higher value
In short: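 Cells 2000/well, 10% FCS, 18 h 33.5C/5% CO2 → fluo-8 Ca dye, RT 30 min–1.5 h → FDSS baseline 10 × 1 s → compound added → 230 cycles (1 s/cycle) agonist mode. TRH controls.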

[21] = target: Galactokinase (Homo sapiens) (UniProt P51570); test: qHTS Validation Assay for Inhibitors of Human Galactokinase (GALK) (AID 493189); conditions: purified human GALK enzyme activity, qHTS 7-point titration; series mostly up to 57.5 µM; note: 0% is about no effect
In short: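 Enzyme activity is inferred from ATP consumption: human GALK phosphorylates galactose (100 uM) using 35 uM ATP for 1 h at room temperature, and luciferase-based Kinase-Glo Plus reports unconsumed ATP.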

[22] = target: Voltage-gated inwardly rectifying potassium channel KCNH2 (Homo sapiens) (UniProt Q12809); test: qHTS Assay for Small Molecule Inhibitors of the Human hERG Channel Activity (AID 588834); conditions: U2OS BacMam hERG, FluxOR thallium flux fluorescence; series mostly up to 46.1 µM;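 note: top concentration of the series differs between compounds; % is set by controls: 0 for no effect and ±100 for the full control effect; lower thallium flux fluorescence means stronger hERG block; nearly all actives have a fitted effect of over 50% in size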
In short: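 Blockade is seen as reduced FluxOR thallium-flux fluorescence in U2OS cells expressing hERG from a BacMam construct, in Opti-MEM with 2% FCS. Concentration-response data fitted to the Hill equation for AC50.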

[23] = target: Cytochrome P450 2D6 (Homo sapiens) (UniProt P10635); test: qHTS Assay for Inhibitors and Substrates of Cytochrome P450 2D6 (AID 891); conditions: recombinant CYP2D6, luciferin-ME EGE luminescence; series mostly up to 57.1 µM; note: potency is the fitted concentration of half-maximal effect; nearly all actives have a fitted effect of over 60% in size
In short: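 Human CYP2D6 (5 nM) with 30 uM Luciferin-ME EGE (at Km) in 100 mM KPO4, compound preincubated 10 min, then NADPH regeneration system for 60 min at room temperature. Luciferin read by luminescence; normalized to 1.43 uM quinidine.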

DNA dC->dU-editing enzyme APOBEC-3G (Homo sapiens), sequence (Q9HC16 whole entry, looked up): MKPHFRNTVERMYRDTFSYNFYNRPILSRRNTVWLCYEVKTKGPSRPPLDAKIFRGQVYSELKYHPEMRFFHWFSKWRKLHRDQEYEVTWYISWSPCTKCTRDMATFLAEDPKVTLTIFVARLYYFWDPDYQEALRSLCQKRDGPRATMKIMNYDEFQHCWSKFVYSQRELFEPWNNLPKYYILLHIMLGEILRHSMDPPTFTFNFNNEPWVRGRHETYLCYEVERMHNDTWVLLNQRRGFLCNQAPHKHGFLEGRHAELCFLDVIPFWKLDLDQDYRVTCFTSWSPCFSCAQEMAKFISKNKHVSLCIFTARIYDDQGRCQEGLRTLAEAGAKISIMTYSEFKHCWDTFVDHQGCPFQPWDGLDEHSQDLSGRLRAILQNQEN
Glucocorticoid receptor (Homo sapiens), sequence (P04150 whole entry, looked up, the tested form may be a part): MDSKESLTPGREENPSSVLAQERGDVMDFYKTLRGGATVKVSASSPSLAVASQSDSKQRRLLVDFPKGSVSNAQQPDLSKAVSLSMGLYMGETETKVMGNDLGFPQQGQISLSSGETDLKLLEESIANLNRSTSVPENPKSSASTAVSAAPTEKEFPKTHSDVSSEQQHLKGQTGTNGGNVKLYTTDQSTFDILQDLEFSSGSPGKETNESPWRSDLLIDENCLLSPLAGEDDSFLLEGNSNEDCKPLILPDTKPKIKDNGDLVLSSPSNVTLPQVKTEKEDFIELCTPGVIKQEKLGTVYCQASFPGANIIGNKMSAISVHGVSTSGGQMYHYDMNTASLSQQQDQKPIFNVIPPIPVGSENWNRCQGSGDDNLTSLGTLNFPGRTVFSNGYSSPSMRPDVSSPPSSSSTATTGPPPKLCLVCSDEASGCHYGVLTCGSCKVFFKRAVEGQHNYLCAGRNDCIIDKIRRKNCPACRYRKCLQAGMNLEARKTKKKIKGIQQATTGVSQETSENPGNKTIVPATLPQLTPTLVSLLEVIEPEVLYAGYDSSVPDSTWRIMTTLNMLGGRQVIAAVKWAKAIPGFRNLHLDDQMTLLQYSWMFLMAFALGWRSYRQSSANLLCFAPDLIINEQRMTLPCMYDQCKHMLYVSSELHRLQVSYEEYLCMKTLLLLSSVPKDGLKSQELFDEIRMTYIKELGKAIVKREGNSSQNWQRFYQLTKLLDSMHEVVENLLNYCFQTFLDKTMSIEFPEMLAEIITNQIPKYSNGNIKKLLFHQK
Voltage-gated inwardly rectifying potassium channel KCNH2 (Homo sapiens), sequence (Q12809 whole entry, looked up): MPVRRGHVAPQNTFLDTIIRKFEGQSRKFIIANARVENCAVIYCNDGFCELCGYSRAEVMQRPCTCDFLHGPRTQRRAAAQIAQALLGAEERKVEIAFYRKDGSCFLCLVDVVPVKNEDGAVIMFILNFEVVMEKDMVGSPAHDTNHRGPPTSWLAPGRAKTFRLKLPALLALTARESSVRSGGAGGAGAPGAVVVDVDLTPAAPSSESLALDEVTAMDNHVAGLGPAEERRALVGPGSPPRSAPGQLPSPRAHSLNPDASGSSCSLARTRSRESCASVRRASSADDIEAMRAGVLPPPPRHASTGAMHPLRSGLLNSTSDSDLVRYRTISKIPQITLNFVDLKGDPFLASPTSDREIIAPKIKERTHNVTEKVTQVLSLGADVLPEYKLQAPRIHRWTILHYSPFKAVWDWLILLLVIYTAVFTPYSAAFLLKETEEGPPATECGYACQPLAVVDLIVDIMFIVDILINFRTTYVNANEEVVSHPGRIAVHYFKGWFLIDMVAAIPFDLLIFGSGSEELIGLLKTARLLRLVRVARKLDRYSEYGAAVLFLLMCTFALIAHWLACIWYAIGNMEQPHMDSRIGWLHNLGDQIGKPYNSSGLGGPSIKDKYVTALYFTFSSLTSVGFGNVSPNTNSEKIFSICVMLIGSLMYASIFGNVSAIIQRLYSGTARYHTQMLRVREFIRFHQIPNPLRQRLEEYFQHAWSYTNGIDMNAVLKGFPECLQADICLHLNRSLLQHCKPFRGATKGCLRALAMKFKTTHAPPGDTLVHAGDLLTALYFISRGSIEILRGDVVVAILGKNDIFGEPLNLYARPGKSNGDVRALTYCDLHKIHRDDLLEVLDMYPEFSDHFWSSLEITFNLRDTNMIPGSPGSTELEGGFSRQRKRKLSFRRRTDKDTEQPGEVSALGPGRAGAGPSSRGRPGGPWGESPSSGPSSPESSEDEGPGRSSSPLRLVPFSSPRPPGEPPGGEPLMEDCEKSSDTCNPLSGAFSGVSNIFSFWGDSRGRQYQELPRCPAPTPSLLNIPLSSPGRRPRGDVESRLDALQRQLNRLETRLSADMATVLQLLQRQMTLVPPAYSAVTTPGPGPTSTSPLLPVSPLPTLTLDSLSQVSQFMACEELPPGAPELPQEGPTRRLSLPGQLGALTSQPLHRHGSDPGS
Transient receptor potential cation channel subfamily V member 1 (Homo sapiens), sequence (Q8NER1 whole entry, looked up): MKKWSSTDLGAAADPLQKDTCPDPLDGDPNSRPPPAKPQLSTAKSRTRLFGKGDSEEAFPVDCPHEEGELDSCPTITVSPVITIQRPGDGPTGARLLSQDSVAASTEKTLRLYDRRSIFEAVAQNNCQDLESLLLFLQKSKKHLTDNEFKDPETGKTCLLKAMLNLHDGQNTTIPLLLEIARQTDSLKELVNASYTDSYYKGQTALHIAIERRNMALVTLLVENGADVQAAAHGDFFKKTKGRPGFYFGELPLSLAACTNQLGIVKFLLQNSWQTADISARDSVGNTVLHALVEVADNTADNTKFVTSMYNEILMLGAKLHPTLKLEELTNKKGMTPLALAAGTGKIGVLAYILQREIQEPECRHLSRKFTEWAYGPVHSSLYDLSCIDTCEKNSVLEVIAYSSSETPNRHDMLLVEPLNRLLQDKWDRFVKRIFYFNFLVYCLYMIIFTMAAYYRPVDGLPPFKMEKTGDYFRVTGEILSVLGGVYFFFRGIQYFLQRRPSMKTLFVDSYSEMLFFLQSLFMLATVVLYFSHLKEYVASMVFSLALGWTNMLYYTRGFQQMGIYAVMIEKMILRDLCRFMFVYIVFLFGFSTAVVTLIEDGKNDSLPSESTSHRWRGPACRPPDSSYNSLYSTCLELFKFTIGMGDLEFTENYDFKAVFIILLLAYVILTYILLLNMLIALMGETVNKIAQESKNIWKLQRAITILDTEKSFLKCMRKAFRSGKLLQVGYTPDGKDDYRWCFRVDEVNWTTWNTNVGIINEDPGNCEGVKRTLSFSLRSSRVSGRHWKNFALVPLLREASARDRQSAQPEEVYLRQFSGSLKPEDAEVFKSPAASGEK
Ferritin light chain (Equus caballus), sequence (P02791 2-175 limits assumed): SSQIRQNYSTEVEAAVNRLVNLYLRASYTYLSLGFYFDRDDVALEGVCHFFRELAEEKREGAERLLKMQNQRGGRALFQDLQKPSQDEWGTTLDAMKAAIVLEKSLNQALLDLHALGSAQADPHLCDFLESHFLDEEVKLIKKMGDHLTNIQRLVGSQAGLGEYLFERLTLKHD
Cytochrome P450 3A4 (Homo sapiens), sequence (P08684 whole entry, looked up): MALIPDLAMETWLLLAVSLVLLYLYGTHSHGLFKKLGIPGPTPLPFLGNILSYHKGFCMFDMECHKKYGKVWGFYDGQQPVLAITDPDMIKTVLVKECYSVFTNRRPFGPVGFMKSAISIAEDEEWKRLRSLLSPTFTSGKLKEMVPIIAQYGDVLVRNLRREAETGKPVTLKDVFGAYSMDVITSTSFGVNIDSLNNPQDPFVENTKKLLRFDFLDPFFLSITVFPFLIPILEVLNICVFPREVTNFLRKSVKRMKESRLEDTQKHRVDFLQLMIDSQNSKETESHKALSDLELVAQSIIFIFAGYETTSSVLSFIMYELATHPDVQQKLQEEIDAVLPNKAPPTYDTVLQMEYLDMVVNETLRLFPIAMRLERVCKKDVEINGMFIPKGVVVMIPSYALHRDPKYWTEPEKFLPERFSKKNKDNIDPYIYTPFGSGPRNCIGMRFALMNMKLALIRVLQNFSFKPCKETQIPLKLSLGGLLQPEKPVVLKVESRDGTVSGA
DNA repair nuclease/redox regulator APEX1 (Homo sapiens), sequence (P27695 whole entry, looked up): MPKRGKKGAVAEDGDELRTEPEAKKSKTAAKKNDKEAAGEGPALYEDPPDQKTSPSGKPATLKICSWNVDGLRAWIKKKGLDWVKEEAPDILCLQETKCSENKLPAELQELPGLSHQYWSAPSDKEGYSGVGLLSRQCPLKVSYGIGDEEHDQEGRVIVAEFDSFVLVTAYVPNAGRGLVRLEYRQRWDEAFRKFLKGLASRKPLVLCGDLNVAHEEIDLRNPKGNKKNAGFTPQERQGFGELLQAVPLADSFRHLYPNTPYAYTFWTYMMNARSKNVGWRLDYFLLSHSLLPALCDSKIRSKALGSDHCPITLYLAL
Thyrotropin-releasing hormone receptor (Homo sapiens), sequence (P34981 whole entry, looked up): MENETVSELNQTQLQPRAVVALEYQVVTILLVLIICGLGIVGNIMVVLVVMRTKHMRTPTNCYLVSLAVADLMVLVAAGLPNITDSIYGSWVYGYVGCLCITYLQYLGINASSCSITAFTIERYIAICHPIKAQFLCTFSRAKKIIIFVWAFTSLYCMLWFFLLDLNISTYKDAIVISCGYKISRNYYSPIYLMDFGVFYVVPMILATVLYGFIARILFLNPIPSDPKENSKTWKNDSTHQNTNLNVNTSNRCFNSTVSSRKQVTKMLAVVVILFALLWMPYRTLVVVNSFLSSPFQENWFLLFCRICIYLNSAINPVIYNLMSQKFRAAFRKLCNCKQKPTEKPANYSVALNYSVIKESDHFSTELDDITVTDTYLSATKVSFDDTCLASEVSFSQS
Galactokinase (Homo sapiens), sequence (P51570 whole entry, looked up): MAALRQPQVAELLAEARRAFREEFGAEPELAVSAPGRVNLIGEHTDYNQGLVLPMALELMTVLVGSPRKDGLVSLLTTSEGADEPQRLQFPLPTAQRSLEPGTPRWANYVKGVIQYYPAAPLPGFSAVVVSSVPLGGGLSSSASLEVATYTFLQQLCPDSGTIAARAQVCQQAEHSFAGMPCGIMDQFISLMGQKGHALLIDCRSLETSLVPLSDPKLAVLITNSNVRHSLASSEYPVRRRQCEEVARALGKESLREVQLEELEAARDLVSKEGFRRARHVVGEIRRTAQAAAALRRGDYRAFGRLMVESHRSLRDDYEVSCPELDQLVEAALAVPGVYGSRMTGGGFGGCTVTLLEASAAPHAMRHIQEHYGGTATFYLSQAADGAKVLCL

CC(C)n1cnc2c(C(=O)N[C@H]3CN4CCC3CC4)cc(Cl)cc21
14.7%: max response ([6]; measured here: cell count channel max response)
active: Potency [4] 398 nM | Potency [5] 31.6 µM
19.1%: max response ([6]; measured here: lipid channel max response)
inactive: Potency [1] > 46 µM | Potency [2] > 46 µM | Potency [3] | activity change, negative = inhibition ([6]; at 57.5 µM (top of the series)) 2.71% | Potency [7] | Potency [8] | Potency [9]

C[C@@H]1O[C@@H](O[C@H]2C[C@@H](O)[C@]3(CO)[C@@H]4C(CC[C@]3(O)C2)[C@@]2(O)CC[C@H](C3=CC(=O)OC3)[C@@]2(C)C[C@H]4O)[C@H](O)[C@H](O)[C@H]1O (stereo partly specified)
active: Potency [14] 11.2 µM | Potency [18] 100 nM
inactive: Potency [10] | Potency [11] | outcome [12] | Potency [13] | outcome [15] | Potency [16] | Potency [17] | outcome [19] | activation [20] 0.375% | outcome [21] | Potency [8] | Potency [22] | Potency [9]

O=C(CCCN1CCC2(CC1)C(=O)N(Cc1cccc(F)c1)CN2c1ccccc1)c1ccc(F)cc1
active: Potency [23] 3.16 µM
inactive: Potency [1] > 46 µM | Potency [2] > 46 µM | Potency [8] | Potency [9]
